Unmarked numbers belong to inactive results.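 The calls were made as follows: active = inhibition over a set limit, the all-compound mean plus 3 SD, in both replicate runs; inconclusive = over that limit in just one replicate run; inactive = at or under that limit in both runs.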
Assay: RAM pathway blockade in budding yeast – dse1pr::URA3 reporter, 5-FOA selection, pilot screen (AID 869);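 also: 0% = DMSO wells with no growth and 100% = 10 µM 1-NA-PP1 with full growth; RAM network block rescues cells from 5-FOA so hits raise OD615 growth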
Conditions: S. cerevisiae dse1pr::URA3 5-FOA growth, OD615, 2 d; at 10 µM; stronger effect = higher value; strain carries analog-sensitive mutant Cbk1 kinase

Row | Structure (SMILES) | inhibition [%]
1 | c1ccc(Cn2nnc3c(N4CCOCC4)ncnc32)cc1 | 0.93
2 | CCN(CC)S(=O)(=O)c1ccc(-c2nnco2)cc1 | 3.09
3 | Cc1ccc2nc(NC(=O)CCNS(=O)(=O)c3cccs3)sc2c1 | 0.45
4 | Cn1c(=O)c2c(SCc3cccnc3)nc(CC(C)(C)C)nc2n(C)c1=O | 0.1
5 | Cc1c(Nc2nc3ccccc3nc2N2CCN(c3ccccc3)CC2)c(=O)n(-c2ccccc2)n1C | 0.73
6 | CC(C)N(Cc1nc(-c2ccc(Cl)cc2)no1)C(=O)CCCN1C(=O)c2ccccc2C1=O | 1.4
7 | COc1ccc(-c2nc(CSCC(=O)N3CCC(C(N)=O)CC3)c(C)o2)cc1OC | 0.78
8 | COc1ccc(N(CC(=O)NCc2cccnc2)S(=O)(=O)c2c(C)nn(C)c2C)cc1 | 1.57
9 | O=C(NC1CCCCC1)C1CC(=O)N(c2ccc(Cl)cc2)C1 (stereo not given) | 1.29
10 | COc1cc(C(=O)NCc2ccco2)c(Br)c(OC)c1OC | 0.865
11 | COC(=O)C1C(O)=C(C(C)=N)C(=O)CC1(C)C (stereo not given) | -0.755
12 | Cn1c(SCC(=O)Nc2ccccc2F)nnc1-c1cccnc1 | 1.01
13 | O=C(CCCC(=O)NCC1CCCO1)NCC1CCCO1 (stereo not given) | 0.185
14 | O=c1[nH]c(NCCCO)nc2c1C1(CCCC1)Cc1ccccc1-2 | -0.175
15 | Fc1ccc(Cc2nnc(-c3cccs3)o2)cc1 | 1.93
16 | Cc1ccc(Cn2nnc3c(=O)n(Cc4ccccc4C)cnc32)cc1 | 1.68
17 | COCCOC(=O)C1=C(C)NC2=C(C(=O)CCC2)C1c1ccc(N(C)C)cc1 (stereo not given) | 0.975
18 | COc1ccc(C2C(C(N)=O)=C(C)Nc3nc(-c4ccccc4Cl)nn32)c(OC)c1 (stereo not given) | 1.21
19 | CC(=O)N1CCc2cc(C(=O)CN3CCC(C)CC3)ccc21 | 1.56
20 | COc1cccc(OCC(=O)N(Cc2nc(-c3ccc(Cl)cc3)no2)C(C)C)c1 | 3.32

Row | Structure (SMILES) | inhibition [%]
21 | CCn1c(-c2cc(OC)ccc2OC)csc1=Nc1c(C)n(C)n(-c2ccccc2)c1=O | 1.58
22 | NC(=O)SCC(=O)Nc1ccc(Cl)c(Cl)c1 | 2.52
23 | O=C(NCC1CCCO1)C1CC(=O)N(c2ccc(F)c(Cl)c2)C1 (stereo not given) | 1.5
24 | COc1cc(CO)cc(Br)c1OCC(=O)O | 0.03
25 | Cn1c(CNC(=O)C(C)(C)C)nc2ccccc21 | 1.8
26 | CCN(CC)c1cccc(OC2=NS(=O)(=O)c3ccccc32)c1 | 1.63
27 | CC(CNC(=O)C1CCCCC1)NC(=O)C1CCCCC1 (stereo not given) | 0.08
28 | COc1ccc(-c2nc(CSCC(=O)N3CCN(C4CCCCC4)CC3)c(C)o2)cc1OC | 1.04
29 | Cc1ccc(NS(=O)(=O)c2ccc3c(c2)oc(=O)n3C)cc1F | 1.1
30 | Cc1c(C(=O)NCC2CCCO2)oc2ccc(S(=O)(=O)N3CCCCC3)cc12 (stereo not given) | 2.4
31 | COc1cccc(N2CCN(C(=O)CN(C)S(=O)(=O)c3ccc4c(c3)CCC(=O)N4)CC2)c1 | 0.59
32 | CCOc1ccc(N(CC(=O)N2CCN(c3ccccc3)CC2)S(=O)(=O)c2c(C)noc2C)cc1 | 1.49
33 | CC1(C)CC(N2CCN(c3ccccc3)CC2)=CC(=[N+]2CCCC2)C1 | 1.37
34 | O=C(Cn1cnc2c(cnn2-c2ccc(F)cc2)c1=O)NCCc1ccccc1 | 3.04
35 | Cc1nnc(Nc2ccc3c(c2)OCO3)c2ccccc12 | 0.365
36 | O=C(O)CC1C(=O)NCCN1CCCc1ccccc1 (stereo not given) | 0.455
37 | O=C(CN1CCCCC1)Nc1nnc(-c2ccccc2)s1 | 0.38
38 | COc1ccc(N2C(=O)C3CCCN3C2c2ccc(Cl)cc2)cc1 (stereo not given) | 1.7
39 | CCOC(=O)c1cnc2c(C)cccc2c1NCc1ccco1 | 1.28
40 | COc1ccc(OC)c(-n2c(SCC(=O)Nc3cc(C)on3)nnc2-c2c[nH]c3ccccc23)c1 | 1.31

Reference: PubChem BioAssay
